This is a sample that favours compounds with a hit; in the whole collection about 19% have one here.
HT1080 IDH1KD tx: HT-1080 IDH1 knockdown cell toxicity (counter line) | HT-1080 IDH1 knockdown viability, ATP luminescence, 48 h | Potency, µM (titrated, usually from 46.1 µM), most hits filed as cytotoxic | hit rate 2% among 360,000
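In this qHTS, HT-1080 cells depleted of IDH1 are exposed for 48 h at 37 °C to compound titrations. Toxicity is scored from CellTiter-Glo luminescence, with DMSO as full viability and medium alone as none.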
HT1080NT lethal: kills 2HG-producing HT-1080-NT fibrosarcoma cells | HT-1080-NT fibrosarcoma viability, CellTiter-Glo ATP luminescence, 48 h | Potency, µM (top dose mostly 46.1 µM), actives largely listed as cytotoxic | hit rate 1.6% among 360,000 | AID 686970;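 also: NT is the 2HG producing partner of a matched IDH1 knockdown line; nearly all actives have a fitted effect of over 55% in size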
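Compounds were tested in concentration-response format on HT-1080-NT cells for 48 hours at 37 degrees C. Cell viability came from CellTiter-Glo luminescence; curves were classified by r2, response magnitude and activity.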
IL-1B inflam inh: inhibitors of inflammasome signaling (IL-1 beta secretion); THP-1 LPS/ATP IL-1B secretion, AlphaLISA, 16 h; stronger effect = lower value; activity change, % at 57.5 µM; hit rate 4.7% among 360,000; in the data active = activity change below about -50%; inconclusive = mostly about -30% to -49%
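Secreted IL-1B measured by AlphaLISA bead assay after 16 h compound exposure of THP-1 cells; compounds (final up to 57.5 uM) added 1 h before LPS (250 ng/mL) and ATP (1.25 mM) stimulation; lower signal means less secretion.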
TDP1 cell CPT: DT40-hTDP1 cell growth loss with CPT; chicken DT40 Tdp1-/-;hTDP1 cells + 20 nM CPT, ATP luminescence, 48 h; Potency, µM (titrated, usually from 46.2 µM), actives largely listed as inhibitors; hit rate 12% among 420,000; also: nearly all actives have a fitted effect of over 55% in size
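Cell growth measured by CellTiter-Glo luminescence after a minimum 48 h, 37 C compound exposure with 20 nM CPT in Tdp1-knockout DT40 cells stably expressing hTDP1, seeded 400/well; qHTS titration format.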
TDP1 cell noCPT: qHTS for Inhibitors of human tyrosyl-DNA phosphodiesterase 1 (TDP1): qHTS in cells in absence of CPT | Potency, µM (highest dose often 46.2 µM), usual class: inhibitors | AID 686978, 2013 | hit rate 15% among 420,000 | DT40 Tdp1-/- hTDP1 cells, no CPT, ATP luminescence, 48 h; also: nearly all actives have a fitted effect of over 55% in size
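Readout: luminescence from CellTiter-Glo after 30 min in the dark at RT. Cells: DT40 Tdp1-/- with stable hTDP1, 400/well. Exposure: compounds alone, ≥48 hr, 37 °C.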
Numbers stand for hits; 0 = inactive; ? = inconclusive; - = no result shown; ! = repeats disagree; [ ] = remark or other dose. Unless noted, calls follow the shape of the dose curve; as a rule, active = well fitted curve in the direction sought with a large enough effect; inconclusive = small, poorly fitted or top-dose-only effect, or another doubt; inactive = no such curve, though single readings can be large; an effect the other way counts as inactive or inconclusive.

SMILES | HT1080 IDH1KD tx | HT1080NT lethal | IL-1B inflam inh | TDP1 cell CPT | TDP1 cell noCPT
O=C(Nc1nc2cc3c(cc2s1)OCO3)C1=COCCO1 | 18.4µM | 13µM | 0 | 8.2µM | 13µM
CCN1C(=O)[C@H]2[C@@H](c3ccc(-c4ccc(OC)cc4)cc3)N[C@@](CC(C)C)(C(=O)OC)[C@H]2C1=O | 0 | 0 | 0 | ? | 23µM
Cc1ccc(S(=O)(=O)NCC(=O)N2CCN(S(=O)(=O)c3ccc(Cl)cc3)CC2)cc1C | 0 | 0 | 0 | 0 | 0
O=C(NCC1(c2ccccc2)CCCC1)C(=O)Nc1cccc(Br)c1 | - | - | - | 0 | 0
CCCCC(=O)NS(=O)(=O)c1ccc(N=NN(CC)CC)cc1 | 0 | 0 | 0 | 0 | 0
C[C@H](CO)N1C[C@H](C)[C@@H](CN(C)S(=O)(=O)c2ccccc2)OCCCC[C@H](C)Oc2ccc(NC(=O)CCC(F)(F)F)cc2C1=O | 0 | 0 | 0 | ? | ?
COC(=O)c1ccc(OCC(O)CNCC(c2ccc(OC)cc2)N(C)C)c(OC)c1 (configuration not stated) | 0 | 0 | 0 | 0 | 0
Cc1ccc(OCc2nnc(SC(C)C(=O)O)n2-c2ccccc2)cc1 (configuration not stated) | 0 | 0 | 0 | 0 | 0
COc1ccc(NS(=O)(=O)c2ccc3c(c2)CC(C)N3C(C)=O)c(OC)c1 (configuration not stated) | - | - | - | 18µM | 21µM
Cc1ccc(CCNC(=O)c2cc3c(-c4ccccc4F)nn(C)c3s2)cc1 | - | - | - | 0 | ?
CCC1CN(C(=O)N2CCC(C(=O)NCc3ccc(OC)cc3OC)CC2)c2cc(C)ccc2O1 (configuration not stated) | - | - | - | ? | 18µM
Brc1cccc[n+]1Cc1ccc(C[n+]2ccccc2Br)cc1 | - | - | - | 0 | 0
CN(C)c1ccc(/C=C/c2sc3ccccc3[n+]2CCCCI)cc1 | - | - | - | 0.562µM | 0.708µM
CC(C)c1ccc(C2=CC(c3ccc(C(C)C)cc3)n3nnnc3N2)cc1 (configuration not stated) | - | - | - | 14.6µM | 14.6µM
CCCCCOC(=O)C1=C(C)NC(=O)NC1c1ccc2c(c1)OCO2 (configuration not stated) | 0 | 0 | -54.3 | 0 | 0
COc1ccc(-n2c(O)c(/C=N/NS(=O)(=O)c3cc(C)ccc3C)c3ccccc3c2=O)cc1OC | 0 | 0 | 0 | 21µM | 16µM
COc1cc(/C=C2/C(=O)NN(c3cccc(C)c3)C2=O)cc([N+](=O)[O-])c1O | 0 | 0 | 0 | 0 | 0
C[C@H](NC(=O)[C@@H]1Cc2ccccc2CN1)C(=O)NC1CCCC1 | 0 | 0 | 0 | 0 | 0
C=CCSc1nnc(-c2cc3c(-c4ccccc4)nn(C)c3s2)n1C | 0 | 0 | -62.0 | ? | ?
Cc1cccc(C)c1N=C1NN=C(c2ccccc2F)CS1 | 0 | 0 | 0 | 20.6µM | 20.6µM
CNc1nc(NCc2ccco2)c2ccccc2n1 | - | - | - | 10µM | 15.8µM
CCC(CC)C(=O)N(C)c1c(C)nc2c(OCc3ccc(C#N)cc3)cccn12 | 0 | 0 | -71 | ? | 18µM
CCCCn1c(SCC(=O)N2CCC(C)CC2)nc2ccsc2c1=O | 0 | 0 | 0 | ? | 14.6µM
CCC(=O)N1CCc2cc(S(=O)(=O)N3CCN(c4ccccc4F)CC3)ccc21 | - | - | - | 0 | 0
Cc1ccc(OC(=S)Nc2ccc(F)cc2)cc1 | 0 | 0 | 0 | 0 | 0
SMILES | HT1080 IDH1KD tx | HT1080NT lethal | IL-1B inflam inh | TDP1 cell CPT | TDP1 cell noCPT
COc1ccc(-c2c(C#N)sc(C(N)=O)c2-c2ccc(OC)cc2)cc1 | 0 | 0 | 0 | ? | 10µM
CCOc1ccc(S(=O)(=O)Nc2ccc(C(=O)NCC(c3ccco3)N3CCCCC3)cc2)cc1 (configuration not stated) | 0 | 0 | ? | ? | ?
COc1ccc(N=C2SC(C(=O)Nc3ccc(OC)cc3)CC(=O)N2CCN2CCOCC2)cc1 (configuration not stated) | 0 | 0 | 0 | 0 | 0
O=C(Nc1cc(C(F)(F)F)ccc1N1CCCC1)C1CC(=O)N(Cc2ccccc2)C1 (configuration not stated) | 0 | 0 | 0 | 0 | 0
COCCNC(=O)C1(C)CCCN(CC(=O)c2ccc(OC)cc2)C1 (configuration not stated) | 0 | 0 | 0 | 0 | 0
CC(=O)CSc1nsc(SCC(C)=O)c1C#N | 0 | 0 | 0 | 18.4µM | 18.4µM
CC(C)(C)[C@H]1C=C(C(=O)O)O[C@@H](OCc2ccc(CO)cc2)C1 | 0 | 0 | 0 | 0 | 0
Cc1ccc(NC(=S)NNC(=O)c2cn(C)nc2C)cc1 | 0 | 0 | 0 | 0 | 0
CCn1c(-c2ccccc2F)nc2cc(NC(C)=O)cc(C(=O)N(C)Cc3ccccn3)c21 | - | - | - | 0[9.04 µM] | 0
CN1CCc2cc3c(c4c2[C@H]1[C@H](O)c1ccccc1-4)OCO3 | 0 | 0 | -62 | 18µM | ?
COc1cc(C2C(C#N)=C(N)N(c3sc4c(c3C#N)CCCC4)C3=C2C(=O)CC(C)(C)C3)cc(OC)c1OC (configuration not stated) | ? | 0 | 0 | 21µM | 16µM
CCCCNC(=O)CCC(=O)NNc1nc2ccccc2c2nc(C)nn12 | 0 | 0 | 0 | 0 | ?
Cc1ccc(NS(=O)(=O)c2ccc(C(=O)NCc3ccncc3)cc2)cc1 | 0 | 0 | 0 | ? | ?
COc1cccc(N2CCN(c3ncnc4onc(-c5ccc(F)cc5)c34)CC2)c1 | - | - | - | 0 | 0
N#Cc1nc(N2CCCCC2)nc(N2CCOCC2)n1 | 0 | 0 | -55.3 | 13µM | 16.4µM
COc1ccc(C2Nc3ccccc3C(=O)N2c2ccccc2F)cc1COc1ccc(NC(C)=O)cc1 (configuration not stated) | - | - | - | 11.2µM | 17.8µM
CCN(CC)C(=O)COc1ccc2oc(C)c(C(=O)OC)c2c1 | 0 | 0 | 0 | 0 | ?
CN1CCc2nc(NC(=O)c3cccc(S(=O)(=O)N4CCc5ccccc54)c3)sc2C1 | 0 | 0 | 0 | 0 | 0
CCNC(=S)N/N=C/c1ccccc1[N+](=O)[O-] | 0 | 0 | 0 | 23.1µM | ?
Cc1ccc(NC(=O)N2CCc3c(sc4c3CCCC4)C2c2ccccc2)cc1F (configuration not stated) | - | - | - | ? | 15µM
COc1cc(/C=C2\SC(=S)N(CCC(=O)Nc3cccc(O)c3)C2=O)cc(OC)c1OC | ? | ? | -98.3 | ? | 16.4µM
C#CCN(C[C@H]1[C@H](OC(=O)Nc2c(C)noc2C)[C@H](OC(=O)Nc2c(C)noc2C)C[C@@H](C(=O)OC)[C@H]1C(=O)OC)S(=O)(=O)c1ccc(C)cc1 | 0 | 0 | 0 | 21µM | 15µM
